# In the library only some 32% were active in any assay of this set; here they are far more common.
# PostGolgi ctrl: growth inhibition of yeast control strain, primary screen, counter-screen for post-Golgi transport modulator project; AID 738, 2007; inhibition, % at 10 µM; efflux-deficient yeast background strain, growth absorbance A615, 16 h; hit rate 5% among 98,000
# CYP2C19 inhib: blockers of cytochrome P450 2C19 activity – biochemical, luminescence, ADME assay, primary screen; hit rate 21% among 96,000; CYP2C19 Supersomes, luciferin-H EGE luminescence, 30 min; P33261; AID 778, 2007; inhibition, % at 5 µM;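 active = CYP2C19 inhibition above a set limit at 5 µM in the primary screen, cut at about 50% in these data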;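 note: plate controls were negative control wells for no effect and 2.5 mM tranylcypromine positive control for full effect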
# PostGolgi yeast: phenotypic screen on post-Golgi transport, primary screen; post-Golgi transport phenotypic cell assay; inhibition, % at 10 µM; hit rate 0.9% among 98,000; AID 739, 2007;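 note: yeast cells grown in 1536-well plates; yeast grown about 18 h at 30C before absorbance read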
# CYP2C9 activ: human CYP2C9 activators, primary screen, biochemical, luminescence | Cytochrome P450 2C9 (Homo sapiens), P11712 | recombinant CYP2C9, luciferin-H conversion; stronger effect = higher value; factor 1 = untreated enzyme, 0 = blocked | activation factor at 5 µM | hit rate 1.4% among 96,000 | AID 1024, 2008;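 active = activation factor of 2 or more for CYP2C9 at a 5 µM dose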;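 note: 0 = sulfaphenazole-blocked wells and 1 = vehicle-only wells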
# Target sequence (P11712 whole entry, looked up): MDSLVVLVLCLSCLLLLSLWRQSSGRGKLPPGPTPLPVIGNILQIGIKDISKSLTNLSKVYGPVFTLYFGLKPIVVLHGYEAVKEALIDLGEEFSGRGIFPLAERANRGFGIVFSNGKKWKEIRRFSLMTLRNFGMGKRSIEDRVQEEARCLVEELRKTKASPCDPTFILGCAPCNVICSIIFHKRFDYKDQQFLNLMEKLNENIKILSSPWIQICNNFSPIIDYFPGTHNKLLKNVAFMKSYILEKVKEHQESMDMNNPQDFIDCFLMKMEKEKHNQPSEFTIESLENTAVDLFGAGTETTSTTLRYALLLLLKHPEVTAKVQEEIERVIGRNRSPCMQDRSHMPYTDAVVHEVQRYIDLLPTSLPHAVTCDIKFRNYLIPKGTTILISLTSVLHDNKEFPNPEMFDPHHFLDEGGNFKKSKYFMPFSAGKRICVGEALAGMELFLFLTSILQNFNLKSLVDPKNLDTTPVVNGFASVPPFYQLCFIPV
# CYP2C9 inh: blockers of cytochrome P450 2C9 activity – biochemical, luminescence, ADME assay, primary screen; AID 777, 2007; inhibition, % at 5 µM; hit rate 20% among 96,000; CYP2C9 Supersomes, luciferin-H conversion;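 active = blocking of liver enzyme CYP2C9 beyond about 50% at 5 µM, limit read from the data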
# CYP2C19 activ: human CYP2C19 activators, primary screen, biochemical, luminescence; AID 1025, 2008; Cytochrome P450 2C19 (Homo sapiens), P33261; activation factor at 5 µM; 96,000 tested, under 10 active; recombinant CYP2C19, luciferin-H EGE luminescence; stronger effect = higher value; 0 = fully inhibited enzyme, 1 = untreated enzyme;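 active = activation factor of at least 2 at 5 µM in the primary screen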;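 note: 0 = wells with 2.5 mM tranylcypromine and 1 = vehicle-only wells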
# Numbers without * were called inactive; . = no result shown. Cut-off read from the data, not from the text of the source, unless noted: active = inhibition above about 30%; inactive = the rest.
SMILES,PostGolgi ctrl,CYP2C19 inhib,PostGolgi yeast,CYP2C9 activ,CYP2C9 inh,CYP2C19 activ
CCn1cc(C(=O)N2CC(C)CC(C)C2)c(=O)c2cc(S(=O)(=O)N3CCOCC3)ccc21 (centres undefined),12.3,4.2,-0.3,0.9,5.0,1
Cc1nc2cc(NC(=O)N3CCC(c4ccccc4)C3)ccc2n1C (centres undefined),9.6,22.6,2.0,0.8,17.7,0.8
Cc1cccc(C)c1NC(=O)C(NC=O)c1ccc(Cl)cc1 (centres undefined),0.6,57.8*,3.9,1.1,-5.0,0.4
NC(=O)/C=C\C(=O)Nc1cccc(C(F)(F)F)c1,1.4,11.3,-3.2,1,3.0,0.9
COc1cc(Nc2nc(-c3ccccc3)c3cc(C)ccc3n2)cc(OC)c1OC,35.4*,.,-1.4,.,.,.
CC(NC(=O)Nc1nnc(C(F)(F)F)s1)(C(F)(F)F)C(F)(F)F,16.5,5.9,3.8,0.3,65.6*,0.9
O=C(Nc1cc2c3c(c1)C1CCCC1CN3CC1CCCC21)c1ccccc1 (centres undefined),8.8,8.0,2.1,0.2,81.0*,0.9
O=C(CN1CCC(n2nnc3cc(C(F)(F)F)ccc32)CC1)Nc1ccc2c(c1)CCC2,-0.1,53.5*,-4.0,0.2,78.7*,0.5
CN(Cc1ccccc1)S(=O)(=O)c1cccc2cccnc12,2.2,79.7*,17.1,3*,-203.3,0.2
O=c1[nH]c2ccccc2c(=O)n1Cc1ccco1,6.4,3.3,-6.0,1.1,-8.5,1
Cc1ccc(C(=O)N2CC(C)OC(C)C2)c(Cl)c1 (centres undefined),2.4,20.0,2.1,1.1,-5.3,0.8
COc1ccc(CCNC(=O)COc2nsnc2N2CCOCC2)cc1OC,5.5,9.4,-3.4,0.9,14.7,0.9
COc1cc(C(=O)N(C)c2nnc(-c3cccnc3)s2)cc(OC)c1OC,6.3,0.9,0.5,1.1,-7.3,1
O=C(Nc1ccon1)C(Sc1ccccc1)c1ccccc1 (centres undefined),5.5,91.7*,2.2,0.1,86.2*,0.1
Cc1[nH]c(=O)[nH]c(=O)c1S(=O)(=O)N1CCCC(C(=O)N2CCC(Cc3ccccc3)CC2)C1 (centres undefined),-0.3,52.8*,-8.0,1.1,-7.3,0.5
CCCCCn1c(SCC(=O)OCC)nc2cc(C(=O)NCc3ccco3)ccc2c1=O,18.4,41.7,-3.4,0.7,33.5,0.6
COc1ccc(COC(=O)NC2CCN(S(=O)(=O)c3ccc(OC)cc3)CC2)cc1,4.4,9.1,-3.0,0.8,22.0,0.9
COc1ccc(OC)c(S(=O)(=O)n2nc(C)cc2C)c1,21.3,68.1*,14.1,0.9,14.3,0.3
CC1(C)CN=C(N2CCN(C3=NCC(C)(C)S3)CC2)S1,.,9.1,.,1,3.6,0.9
Cn1c(Cl)cnc1C1CC(=O)c2cc(Cl)ccc2O1 (centres undefined),38.3*,81.4*,-1.8,0.5,45.6,0.2
O=C(Nc1ccnc(-c2cccnc2)n1)c1cccc(Cl)c1Cl,14.3,51.0*,0.6,0.8,24.2,0.5
CCN1CCN(S(=O)(=O)c2cc(C)c(OC)cc2C)CC1,16.2,28.2,4.5,1.7,-74.3,0.7
COc1ccc(-c2cc(-c3ccc(OC)cc3)[nH]n2)cc1,33.4*,26.2,19.6,0.8,24.0,0.7
Cc1ccc(-c2nnc(-c3cccc(NC(=O)c4cccs4)c3)o2)cc1,-1.1,55.2*,8.6,0.2,78.2*,0.4
COc1ccccc1OCC(=O)NCc1ccco1,-0.3,16.8,3.5,1,-0.1,0.8
CCn1nnnc1SCC(=O)c1cc(OC)ccc1OC,1.1,93.1*,-4.4,0.6,42.5,0.1
CCOC(=O)C1=C(CN2CCN(c3ccc(F)cc3)CC2)NC(=O)NC1c1cccs1 (centres undefined),0.9,88.4*,3.7,0.1,91.1*,0.1
O=S(=O)(c1ccccc1)c1cnn(-c2ccccc2)c1-c1ccc(Cl)cc1,38.7*,55.4*,6.1,0.8,23.3,0.4

# Assay outcomes (PubChem BioAssay)
